About 13,000 (27%) of roughly 48,000 compounds showed an effect of 50% or more. The list shows a part of the results.

The test system of the assay is Wolbachia pipientis. In words: Anti-Wolbachia Cell-Based Screen. More on the design: scale not given: in the data most compounds retested in dose-response had high values. It counts as functional. To be noted: 5 µM.
For the molecule `CCOCc1ccc(NC(=O)C(C)C)cc1`, the “Percent Effect” value is reported as 2.83%.
As for `CCCS(=O)(=O)N1C[C@H]2OC(=O)N(CCc3cccc(Cl)c3)[C@H]2C1`, the figure is -3.172%; as for `COCC1CC2(CCN(Cc3ccccn3)CC2)CN1c1ncccn1.O=C(O)C(F)(F)F.O=C(O)C(F)(F)F.O=C(O)C(F)(F)F` (centres undefined), 0.4015%.
The figure for `COCCCn1ccc(NC(=O)NCCCNc2ccccc2)n1` is -2.159%; for `Cn1nc2c(cc1=O)CN(Cc1nc(-c3cccs3)no1)CC2` it is -4.413%.
As for `CC[C@H](C)[C@H](N)C(=O)N1CC(=O)c2sc(NC3CCCCC3)nc2C1`, the figure is 89.49%; as for `O=C(NC1(c2cccc(F)c2)CCOCC1)c1ccccn1`, 10.14%; as for `O=C(O)C(F)(F)F.O=C(c1cscn1)N1CC[C@@H]2[C@@H]1CCN2C1CCOC1` (some centres undefined), 99.27%.
Turning to `CC(C)COCC1CN(Cc2ccsc2)Cc2ncn(C)c21` (centres undefined), the “Percent Effect” value is recorded as 90.56%.
Take `Cc1ncccc1C(=O)N1CCC2(CCc3ccccc3C(=O)N2)C1` (centres undefined): the “Percent Effect” value worked out at 98.8%.
For the molecule `O=C(Nc1ccccn1)C1=NN(c2ccccc2)C(=O)CN1`, the “Percent Effect” value was -0.4273%.
The figure for `COC(=O)c1cccc(NS(=O)(=O)c2cnc(NC(C)=O)s2)c1` is 20.99%; for `O=S1(=O)[C@@H](c2ccccc2)[C@H](CO)CN1c1ccccc1` it is 106.6%; for `COc1cc(CNC2CCCN(c3ncccn3)C2)cc2c1OCO2` (centres undefined) it is -8.887%.
For the molecule `CCN(CC1CCOC1)C(=O)Nc1ccc(N2CCCC2)nc1` (centres undefined), the “Percent Effect” value is -5.429%.
With `C=C(C)CN(Cc1cccc(O)c1)C1CCC(O)CC1` (centres undefined), the “Percent Effect” value is reported as 3.823%.
Consider `CCNC(=O)C1(Cc2cc(-c3ccccc3)no2)CCCN(C(C)C)C1` (centres undefined), for which the “Percent Effect” value amounted to 86.79%.
Consider `COCc1cc(C[C@@H]2CC[C@H](O)[C@@H](CNCC(C)C)O2)no1`, for which the “Percent Effect” value is on record as -7.367%.
As for `CCC(CO)N(Cc1ccco1)C(=O)c1cccc(C)c1O` (centres undefined), the figure is -5.185%; as for `COc1ccccc1CC(NC(=O)N1CCC[C@@H]1CO)C(C)C` (some centres undefined), -5.452%; as for `CNc1nc(C(=O)NCc2cccnc2N(C)C)cs1`, -18.64%.
As for `CCC(C)c1csc(NC(=O)c2sc(-c3nnc[nH]3)nc2C)n1` (centres undefined), the figure is -26.52%.
As for `CCc1cc(N(C)Cc2noc(CC(C)C)n2)ncn1`, the figure is 121.1%.
`c1cncc(OCc2nc(C3CC3)nn2-c2ccc3c(c2)OCCO3)c1`: the “Percent Effect” value amounted to 1.227%.
As for `Cc1cnc(NS(=O)(=O)c2cccc(C#N)c2)s1`, the figure is -4.999%.
The figure for `Cc1c(-c2c(-c3ccccc3)ncn2[C@@H](C(=O)O)[C@H](C)O)cnn1C` is -13.76%.
On to `Cc1cc(CN(C)C(=O)NC2CCCN(c3ncccn3)C2)no1` (centres undefined), for which the “Percent Effect” value is listed as -2.323%.
The figure for `CN1CCN(C(=O)[C@H]2C[C@H]3[C@H](CCN3Cc3nccs3)O2)CC1` is 108.2%; for `Cc1nc(C)n(C2CCCN(C(=O)c3cccc4[nH]ncc34)C2)n1` (centres undefined) it is 0.6187%; for `CCc1nnc2n1CCN(C(=O)CN(CC)CC)C2` it is 97.7%.
As for `COc1cccc(CN(C)C(=O)c2csc(-c3nnc[nH]3)n2)c1`, the figure is 94.98%.
The figure for `O=C1C(NCc2nnc3n2CCCC3)CCN1c1ccccc1` (centres undefined) is 4.078%; for `CN(C)C(=O)CCNC(=O)Nc1sc2ccccc2c1Cl` it is -12.49%; for `Cc1nn(CC(C)C)c(N(C)C)c1CNCCC(=O)NC(C)C` it is -6.967%.
Regarding `CC(C)C(O)C(=O)N1CCC2(CC1)c1nc[nH]c1CCN2S(C)(=O)=O` (centres undefined), the “Percent Effect” value worked out at -6.881%.
The figure for `CS(=O)(=O)NCc1cncc2c1CCN(C(=O)N1CCCC1)C2.Cl` is 112.8%; for `Cc1cccc(C(=O)N2CCN(c3ccccc3F)CC2)n1` it is -20.73%.
As for `Cc1noc(C)c1CCCNC(=O)C1CCN(C(C)C)CC1`, the figure is 1.059%; as for `CCS(=O)(=O)NC1CCc2c(ccc(=O)n2CC2CC2)C1` (centres undefined), 2.839%; as for `COC(=O)CN(CC1CCOC1)C1CC1` (centres undefined), -11.06%.
Take `Cc1cccc(NC(=O)CCNCc2c(C)nn(C)c2N(C)C)n1`: the “Percent Effect” value is -6.985%.
The figure for `CC(C#N)CSc1ccccc1NCC(=O)Nc1ccccc1` (centres undefined) is -8.038%; for `COc1ncccc1CN1CC[C@@]2(O)CCN(C(=O)C3CCC3)C[C@H]2C1` it is 6.817%.
The figure for `Cc1ccc(N2CCCC(N(C)c3ncnc4c3CCC4)C2)nn1` (centres undefined) is 40.92%.
As for `CN(Cc1ccccn1)CC1CCCN1c1cccnn1` (centres undefined), the figure is 130%; as for `CN(C)CCNC(=O)Cc1cccc(I)c1`, 13.6%; as for `CC1(c2ccccc2)CCCN(Cc2cncn2C2CCCC2)C1` (centres undefined), -2.034%.
Turning to `CN1CCC(C(=O)NCc2nncn2-c2ccccc2)CC1=O` (centres undefined), the “Percent Effect” value is given as -4.452%.
As for `CN(Cc1cc(C2CC2)[nH]n1)C(=O)C(c1cccnc1)N1CCCC1` (centres undefined), the figure is 5.078%.
As for `Cc1cccc(N2CCN(CCNC(=O)C(C)n3cncn3)CC2)c1` (centres undefined), the figure is 8.571%; as for `COC[C@H]1CCCN1c1nccc(-c2cnn(-c3ccccc3C)c2)n1`, 94.7%; as for `O=C(NCCN1CCOCC1)Nc1cc(F)ccc1-n1cccn1`, -8.933%.
As for `Cc1nc(CO[C@@H]2CN(Cc3cnn(C)c3)[C@@H]3COC[C@@H]32)cs1.O=C(O)C(F)(F)F`, the figure is -7.827%.
As for `CC(C)NC(=O)N1C[C@@H](F)[C@@H](OCc2nc3ccccc3o2)C1`, the “Percent Effect” value was -6.815%.
The figure for `Cc1nc(CN2C(=O)CCC23CCN(Cc2ccoc2)CC3)cs1.O=C(O)C(F)(F)F.O=C(O)C(F)(F)F` is 99.35%.
The figure for `Cn1cc(N2CCC(NC(=O)c3ccccc3Cl)C2=O)cn1` (centres undefined) is -3.21%; for `O=C(Nc1ccccc1)N1C(CN2CCOCC2)[C@]2(O)CC[C@H]1CC2` (some centres undefined) it is 91.52%; for `CNc1cc(C)nc(-c2cc(NC3CCNCC3)nc3[nH]ccc23)n1` it is 81.74%.
The figure for `COCCNC(=O)C1(c2ccccc2C)CCOCC1` is 3.195%; for `O=C(COc1coc(CN2CCCCC2)cc1=O)Nc1ccc(Cl)cc1` it is -2.562%.
In the case of `O=C(c1ccsc1)N1CCC(c2nnc(C3CC3)o2)CC1`, the “Percent Effect” value amounted to 116.7%.
The figure for `N#Cc1ccccc1CN1CCC(c2nccn2CC(N)=O)CC1` is -2.764%.
The figure for `CNc1cncc(C2CCCN2C(=O)c2ccc3c(c2)CCC3)n1` (centres undefined) is 112.1%; for `O=C(O)C(F)(F)F.O=C(O)C(F)(F)F.O=C1N(Cc2cccnc2)CCC12CCCN(c1ncccn1)C2` (centres undefined) it is 94.5%; for `CCOC(=O)N1CCN(CC(=O)Nc2ccc(F)cc2Cl)CC1` it is -11.41%.
The figure for `O=C1N(Cc2ccccn2)C[C@H]2CN(S(=O)(=O)c3ccccc3)CCN12` is -3.737%; for `CCN1CCOC(CNCc2cnc(N(CC)CC)s2)C1` (centres undefined) it is 78.01%; for `Cc1nc(-c2ccc(Cl)s2)sc1C(=O)N(C)CC(N)=O` it is 2.802%.
Take `CN(C)S(=O)(=O)NCc1nc(-c2cccc(F)c2)c(-c2ccccn2)[nH]1`: the “Percent Effect” value was found to be -1.399%.
The figure for `O=C(NC1CC1)[C@@H]1C[C@@H]2CCN(Cc3ccccc3)C[C@@H]2O1.O=C(O)C(F)(F)F` is -0.7056%; for `c1nc(N2CCN(Cc3nnnn3C3CC3)CC2)c2sccc2n1` it is -5.403%.
As to `Cn1c(=O)n(C)c2nc(Br)c(CC(=O)c3ccccc3)n2c1=O`, the “Percent Effect” value turned out to be 113.8%.
With `CC(C)(C)NC(=O)C[C@@H]1CCNC[C@@H]1Cc1cc(C(C)(C)C)on1`, the “Percent Effect” value is listed as -4.858%.
The figure for `CC[C@H](C)[C@H](N)C(=O)Nc1nc(-c2cnc(N(C)C)nc2)cs1` is 89.2%; for `Cn1c(-c2ccccc2)nn(CCNS(=O)(=O)c2ccccc2Cl)c1=O` it is -1.369%.
The figure for `CC(C)C1CN(Cc2cnc(N(C)C)nc2)CCCN1CC1CC1` (centres undefined) is -7.489%; for `COc1cc(CNc2nc3c(c(=O)[nH]2)CCNC3)cc(OC)c1OC` it is -8.828%; for `O=C(NCCCOCC1CCCO1)c1cccnc1N1CCCC1` (centres undefined) it is -6.483%.
The figure for `CCOc1ccc(C(=O)N(Cc2cnn(C)c2)C(C)C)cc1` is -5.805%.
On to `O=C(c1ccccc1)N1CCN(CC2CCOc3ccccc3C2)CC1` (centres undefined), for which the “Percent Effect” value is -9.678%.
As for `Cn1ncc2c(=O)[nH]c(CN3CCCC3Cc3ccc(F)cc3)nc21` (centres undefined), the figure is 116%.
The figure for `Cc1nc(C)n(CC2CN(Cc3cccc4c3OCCO4)CCO2)n1` (centres undefined) is -0.04658%.
For the molecule `Cc1noc(C2CCC3(CCN(C(=O)c4ccn(C)n4)CC3)O2)n1` (centres undefined), the “Percent Effect” value is 89.59%.
For the molecule `Cc1cnn(CC2CCCN2c2ncnc3sccc23)c1` (centres undefined), the “Percent Effect” value is on record as -4.98%.
As for `CCOCC(O)CN1CCN(C(=O)c2cc(F)ccc2C)CC1` (centres undefined), the figure is -5.879%.
The figure for `Cc1ncoc1C(=O)N1C[C@@H]2CN(CC3CC3)CCO[C@@H]2C1` is -7.815%; for `CN(Cc1cccc(F)c1)C(=O)CN1CCCC1CCc1ccccc1` (centres undefined) it is -6.226%.
The figure for `COc1ncccc1C(=O)N1CC[C@H]2C[C@@H](C)O[C@@H]2C1` is 13.58%; for `Cc1nc(C(C)C)sc1C(=O)N1CCC(N2CCSCC2)CC1` it is 96.22%; for `Cn1c(CN2CCCCCC2)cc(=O)c(O)c1CN1CCCC1` it is 177.4%.
For the molecule `N#Cc1ccc(Oc2cc(F)c(CN3CCCC3)c(F)c2)nc1`, the “Percent Effect” value was 28.32%.
For the molecule `CCc1noc(C)c1C(=O)NCc1c(C)nn(CCOC)c1C`, the “Percent Effect” value is -2.688%.
The figure for `CCc1nc(CCNC(=O)C2CCOC2)sc1C` (centres undefined) is -3.855%; for `O=C1CCc2cc(S(=O)(=O)NC(=O)c3ccc4c(c3)COC4)ccc2N1` it is -36.98%; for `CCCn1ncc(-c2ccnc(N[C@@H]3C[C@@H]4CC[C@H]3C4)n2)c1C` it is -16.18%.
With `CC(C)n1c2ccccc2c2c1cc(C(=O)O)n2C(=O)N(C)C`, the “Percent Effect” value amounted to 98.97%.
As for `COC(=O)N1CCCN(Cn2nc(C)c(Br)c2C)CC1`, the figure is 92.29%.
The figure for `c1c(CN2CCOCC2)nc2n1CCN(C1CCOCC1)C2` is 79.69%; for `CSCCNC(=O)C1CCC(=O)N(C2CCCC2)C1` (centres undefined) it is -26.76%.

(Values after ChEMBL document CHEMBL3988442, “University of Dundee, Small-Polar-MMV Screening Library” (2021).)
